# Source: PubChem (The Scripps Research Institute Molecular Screening Center)
# Shown are actives, neighbours in structure and some others; about 4.8% of the full set was active somewhere.
# SMARCA2 activ: SMARCA2 function activation, primary screen; MG213 cells, MMTV-luciferase reporter, dexamethasone, overnight; activation, % at 9.1 µM; 370,000 tested, 1% active; AID 652017; in the data active = activation above about 7.8%;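 note: 0% = vehicle wells and 100% = reference activator wells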
# DAX1 inh-1: inhibits human nuclear receptor DAX1 | HEK293 Gal4-DAX1 luciferase reporter, luminescence | inhibition, % at 6.75 µM | 340,000 tested, 0.99% active;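 active = inhibition above the mean over all tested compounds plus 3 SD, cut at about 4.2% in these data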;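 note: 0% = DAX1-transfected cells with DMSO and 100% = empty-vector control cells with DMSO; inhibition shows as a rise in luminescence from relieved DAX1 repression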
# Target sequence (P51843 207-470 limits assumed): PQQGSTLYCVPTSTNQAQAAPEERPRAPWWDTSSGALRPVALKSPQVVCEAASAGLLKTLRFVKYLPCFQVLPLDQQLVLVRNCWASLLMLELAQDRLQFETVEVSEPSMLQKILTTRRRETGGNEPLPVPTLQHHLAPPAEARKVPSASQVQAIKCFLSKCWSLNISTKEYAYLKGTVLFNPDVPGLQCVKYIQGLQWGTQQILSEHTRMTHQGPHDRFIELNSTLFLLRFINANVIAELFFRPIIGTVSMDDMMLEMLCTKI
# hgDAF12 agonist: agonists of H. glycines DAF-12 nuclear receptor; HEK293 GAL4-hgDAF12 UAS-luciferase reporter, agonist luminescence; normalized to butyrate control; activation, % at 6.8 µM; 370,000 tested, 1.8% active; AID 687014;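 active = activation above a cutoff set at the mean of all screened compounds plus 3 SD, cut at about 10% in these data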;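 note: 0% = DMSO wells and 100% = sodium butyrate wells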
# ssDAF-12 act: activators of S. stercoralis DAF-12 nuclear receptor; 370,000 tested, 1% active; activation, % at 6.8 µM; AID 652126; HEK293 ssDAF-12/GRIP1 lit1-tk-luc reporter, luminescence; % of 3 µM dafachronic acid response;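 active = activation above the mean over all tested compounds plus 3 SD, cut at about 0.9% in these data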;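 note: 0% = DMSO-only wells and 100% = 3 µM delta7-dafachronic acid wells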
# hcDAF-12 act: activates DAF-12 receptor from parasite H. contortus; 370,000 tested, 1.4% active; AID 652067; activation, % at 6.8 µM; HEK293 hcDAF-12 lit1-tk-luc reporter, luminescence; 0% DMSO, 100% Δ7-dafachronic acid;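 active = activation above the mean of all tested compounds plus 3 SD, cut at about 5.5% in these data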;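 note: 100% = response to 3 µM Δ7-dafachronic acid high control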
# DAX1 inh-2: DAX1 (NR0B1) inhibition, primary screen; inhibition, % at 6.8 µM; 370,000 tested, 1.1% active; HEK293T StAR-luciferase reporter, SF-1/DAX-1 repression relief;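 active = inhibition above the mean over all tested compounds plus 3 SD, cut at about 3.6% in these data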;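 note: 0% = DAX-1 cells with DMSO and 100% = cells lacking DAX-1 with DMSO; higher inhibition means more luminescence from relief of DAX-1 repression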
# Starred values were filed as active, the others as inactive; . = no result shown; ! = a repeat was not active.
SMILES,SMARCA2 activ,DAX1 inh-1,hgDAF12 agonist,ssDAF-12 act,hcDAF-12 act,DAX1 inh-2
CCOC1CCCc2oc(-c3ccsc3)c(-c3cnc(OC)nc3)c21 (configuration not stated),-3,.,0,0,4,1
C/C(=N\NC(=O)c1ccccc1)c1ccc(-n2ccnc2)cc1,1,2,8,-1,1,2
O=C(CC1CC2CCC1C2)Nc1nc(-c2ccccn2)cs1 (configuration not stated),-1,0,8,-1,6.3*,0
CN(C)CCCNc1nc2cc(-c3ccc4c(ccn4C)c3)sc2c(=O)n1C,8,.,12*,-1,3,2
O=c1[nH]c2ccc(NS(=O)(=O)c3ccc(Cl)cc3)cc2[nH]1,-1,5.0*,1,-2,2,0
Cc1ccc2nc(NC(=S)NC(=O)c3ccc(OC(C)C)cc3)sc2c1,-1,0,1,-1,-1,0
Cc1ccccc1-c1nnc(-c2ccccc2C)o1,1,2,11*,0,2,0
COc1ccc(C(CC(=O)Nc2nccs2)C(C)C)cc1 (configuration not stated),-4,1,-2,-1,-2,0
O=[N+]([O-])c1cccc(/C(=N/N=C/c2ccccc2Br)C23CN4CN(CN(C4)C2)C3)c1,3,0,-1,-1,0,0
O=C(NCc1nc2ccccc2[nH]1)c1ccco1,0,0,2,-1,0,0
CC1CCN(C(=O)Cn2c(=O)oc3cc(S(=O)(=O)N4CCCCC4)ccc32)CC1,0,4.9*,-1,-1,-1,2
Cc1cccn2c(=O)c3cc(C(=O)N4CCCC(C)C4)sc3nc12 (configuration not stated),-2,0,3,1.2*,4,1
COc1cc(O)cc2occ(-c3ccc(O)cc3)c(=O)c12,2,2,1,-1,0,0
O=C(/C=C/c1ccccc1[N+](=O)[O-])NCCN1C(=O)S/C(=C\c2ccc(F)cc2)C1=O,0,2,2,-1,3,1
O=Cc1ccc2cccnc2n1,-3,1,1,2.0*,6.1*,0
O=C(Nc1ccc(NC(=O)c2cccs2)cc1)c1cccs1,4,0,7,-1,2,2
Cc1nc(/C=C/c2ccccc2)[nH]c(=O)c1-c1ccccc1,8,3,12*,0,5,2
O=C(c1cc(-c2ccc3c(c2)OCO3)on1)N1CCCCC1,1,-1,9,0,5.8*,2
CC(C(=O)NCC1CCCO1)N(C(=O)c1snc(C(N)=O)c1N)c1ccccc1 (configuration not stated),-1,-1,-2,-2,0,0
CC(=O)Nc1ccc(S(=O)(=O)Nc2cccc(-c3cn4c(n3)SCC4)c2)cc1,-2,2,-5,0,1,-1
CCOC(=O)N1CCC(NC(=O)CN2C(=O)CSc3ncccc32)CC1,0,5.0*,-2,-1,5,0
CC(C)N1C(=O)CN(C2CCCCCC2)C(=O)C1c1ccccc1F (configuration not stated),4,3,11*,-1,1,1
COC(=O)CNC(=O)CN1C(=O)N(c2ccccc2)C(N(O)C(=O)Nc2ccccc2)C1(C)C (configuration not stated),-2,-1,0,-1,0,0
O=C(c1ccco1)[C@@H]1[C@@H]2C(=O)N(c3ccc(Br)cc3)C(=O)[C@@H]2C2c3ccccc3C=CN21 (some centres not stated),2,1,1,1.2*,3,0
COc1ccc(C2CC(=O)C(CS(=O)(=O)c3ccccc3)C(=O)C2)cc1 (configuration not stated),2,.,-1,-1,-1,0
SMILES,SMARCA2 activ,DAX1 inh-1,hgDAF12 agonist,ssDAF-12 act,hcDAF-12 act,DAX1 inh-2
O=C(Nc1ccc(C(=O)N2CCCCC2)cc1)[C@H]1O[C@@H](n2ccc(=O)[nH]c2=O)[C@H](O)[C@@H]1O,-5,.,1,-1,1,3.7*
CC(=O)c1csc(-c2ccccc2)n1,-1,5.4*,0,-1,-1,0
CCc1nc(SCC(=O)Nc2ccccc2C)n[nH]1,-2,1,1,-1,1,-1
CC1(C)CC(=O)C([N+](=O)[O-])=C(NCCCC(=O)O)C1,-2,4.5*,-1,-1,1,0
Cc1cccc(CCN2C(Nc3ccccc3)=NC[C@@H]2CC(C)C)c1,-1,6.7*,0,-1,0,0
O=C(NC1CCC1)c1ccc(C#Cc2cccc(F)c2)nc1,4,.,11*,-1,2,0
Cc1ccc(O)c(C2=Nc3ccccc3N=C(c3ccc([N+](=O)[O-])cc3)C2)c1,-2,0,6,1.0*,5,1
CNC(=O)c1c(Br)cnn1-c1ccc(C)cc1,4,1,12*,-1,3,3.7*
COc1ccccc1NC(=O)CCN1CCN(Cc2ccccc2)CC1,-2,1,-1,-1,-1,0
Cc1ccc(CNS(=O)(=O)c2cc3c(cc2C)N(C)CCO3)cc1,0,1,1,-1,3,-1
CCOc1ccc2nc(CN3CCN(Cc4ccccc4OCC)C(CCO)C3)ccc2c1 (configuration not stated),-5,-3,-5,-2,-4,-1
COC(=O)[C@@]1(C(C)C)N=C(c2cc(OC)c(OC)c(OC)c2)[C@]2(O1)C(=O)N(C)c1ccc(Br)cc12,1,.,0,-1,0,-2
CNC(=O)N1c2ccccc2NC(=O)CC1C (configuration not stated),0,0,-5,-1,-2,-1
O=C(CSc1ccsc1[N+](=O)[O-])NCCc1ccc(Cl)cc1,2,1,-3,0,0,0
O=C(c1cccc(Br)c1)c1coc2ccc(O)cc12,4,1,13*,0,4,1
CCOC(=O)c1sc(NC(=O)Nc2ccccc2F)nc1C,-2,-2,2,0,3,3.7*
COc1ccc(/C=C\C(=O)c2c(O)ccc3c(C)cc(=O)oc23)cc1,2,-1,-1,-1,-1,-1
C/C(=N\NC(=O)c1ccco1)c1cc(Cl)sc1Cl,3,2,7,0,2,3.8*
O=C(CSc1nnc2ccccn12)Nc1ccccc1Cl,-3,-1,1,-1,0,-1
O=c1c(-c2ccco2)nc2ccccc2n1C(c1ccccn1)c1nc2ccccc2[nH]1 (configuration not stated),-6,.,4,1.1*,3,1
CC(=O)N(C)c1ccc(NC(=O)c2ccco2)cc1,0,0,7,0,5,3.8*
Cn1c(=NC(=O)CCl)sc2ccccc21,8,-2,-8,-2,-4,-3
CCn1c(C)nc2cc(C(=O)OC)ccc21,0,0,2,-1,1,1
Cc1ccc(OCCn2cc(C#N)c3ccccc32)cc1,2,-1,3,-1,1,-1
Cc1ccc(S(=O)(=O)N(C)c2ccc(C(=O)Nc3ccccn3)cc2)cc1,2,-2,1,-2,1,1
